Results from PubChem BioAssay (NCI).
This is part of a sample that, as a whole, favours compounds with a hit. Of some 83,000 tested, about 20% had one in any assay.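 Testing used 96-well plates and a 48-hour single-concentration exposure. Example: -40 means 40% of the starting cells died.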 Values without a mark were called inactive. Active and inactive are the calls of the source. Rule for the calls: active = growth percent below 10; inactive = the rest.

Key:
Test in all cases: NCI-60 one-dose screen, 48 h (100 = growth as untreated, 0 = no growth, -100 = all killed)
Details in all cases: 10 µM unless noted
NCI-H23 lung = test system: NCI-H23 lung
NCI-H322M lung = test system: NCI-H322M lung
HOP-62 NSCLC = test system: HOP-62 NSCLC
NCI-H460 lung = test system: NCI-H460 lung
HOP-92 NSCLC = test system: HOP-92 NSCLC
NCI-H522 lung = test system: NCI-H522 lung
A549/ATCC NSCLC = test system: A549/ATCC NSCLC
786-0 renal = test system: 786-0 renal
COLO 205 colon = test system: COLO 205 colon

SMILES | growth (NCI-H23 lung) | growth (NCI-H322M lung) | growth (HOP-62 NSCLC) | growth (NCI-H460 lung) | growth (HOP-92 NSCLC) | growth (NCI-H522 lung) | growth (A549/ATCC NSCLC) | growth (786-0 renal) | growth (COLO 205 colon)
C=CC(=O)Nc1cc2c(Nc3ccc(F)c(Cl)c3)ncnc2cc1C#CC(C)(C)N1CCN(C)CC1 | -88.9% (active) | -86% (active) | -88.3% (active) | -77% (active) | -91.3% (active) | -73.7% (active) | -82% (active) | -96.3% (active) | -71.7% (active)
O=C1/C(=C\c2cccc(OCCCCCOc3ccc(Cl)cc3)c2)N=C2SCCCN12 | 35% | 101% | 71.1% | 60.7% | 48.1% | 32.6% | 45.5% | 72.6% | 60.1%
CNC(=O)c1cc(Oc2ccc(NC(=O)Nc3cc(C(C)(C)C)nn3-c3ccc4ncccc4c3)c(F)c2)ccn1 | -49.5% (active) | -17.8% (active) | -41.4% (active) | -40.8% (active) | -10.8% (active) | -47.7% (active) | -16.1% (active) | -16.7% (active) | -78.1% (active)
CC(C)(C)c1nc(-c2cccc(NS(=O)(=O)c3c(F)cccc3F)c2F)c(-c2ccnc(N)n2)s1 | 63.6% | 90.3% | 77.1% | 74.4% | 92.9% | 57.5% | 53.6% | 91.9% | -5.08% (active)
COC(=O)[C@H](Cc1ccccc1)NC(=O)[C@@H](OC)[C@@H]1Cc2cc3cc(OC4CC(OC5CC(O)C(O)C(C)O5)C(O)C(C)O4)c(C)c(O)c3c(O)c2C(=O)[C@H]1OC1CC(OC2CC(OC3CC(C)(O)C(O)C(C)O3)C(O)C(C)O2)C(O)C(C)O1 (stereo partly specified) | -28.5% (active) | 7.54% (active) | 4.37% (active) | 4.92% (active) | -17.5% (active) | -30.7% (active) | 6.81% (active) | 0.647% (active) | -36.7% (active)
CCOC(=O)c1sc(NC(=O)COc2ccc(/C=C3\Cc4ccc(Cl)cc4C3=O)cc2)nc1C | 97.1% | 103% | 109% | 95% | 92.5% | 97.2% | 104% | 110% | 118%
Cc1cc(C)n(CC(=O)Nc2ccc(-c3nc4ccccc4s3)cc2)n1 | 93.8% | 99.9% | 105% | 102% | 97.7% | 103% | 94.7% | 106% | 112%
COc1ccc(-n2c(=O)c3ccccc3n(Cc3ccc(C(=O)NO)cc3)c2=O)cc1 | -50.1% (active) | 38.4% | 25.8% | 36.4% | 48.2% | -41.8% (active) | 38.6% | 56.5% | -50.1% (active)
N#CC[C@H](C1CCCC1)n1cc(-c2ncnc3[nH]ccc23)cn1 | 71.5% | 76.2% | 45.1% | 54.7% | 41.5% | 37.9% | 43.8% | 54.7% | 37%
COc1ccc(C(=O)N2c3ccccc3Sc3ccccc32)c(F)c1 | 32.4% | 44.2% | 37.1% | 12% | 42.3% | 0.479% (active) | 27.2% | 23.1% | 8.26% (active)
CN1CCC(CNc2ccc3ncc(-c4cccc(OC(F)(F)F)c4)n3n2)CC1 | -14.9% (active) | 8.29% (active) | -53.1% (active) | -45.8% (active) | -56.8% (active) | -69.7% (active) | -38.4% (active) | -81.6% (active) | -88.6% (active)
O=C(Nc1ccc(C2=NCCCN2)cc1)c1ccc(C(=O)Nc2ccc(C3=NCCCN3)cc2)nc1 | 102% | 111% | 97.2% | 107% | 131% | 96.1% | 141% | 96.6% | 125%
C[C@@H](C[C@H](CCO)c1cc(C(F)(F)F)cc(C(F)(F)F)c1)c1ccc2ccccc2c1 | 85.3% | 99.1% | 85.6% | 106% | 96.5% | 76.7% | 87.7% | 87.5% | 97%
C=C1C(=O)O[C@H]2[C@H]1CC/C(Cn1cc(-c3cc(C)c(C)cc3C)nn1)=C\CC[C@@]1(C)O[C@@H]21 | -61.3% (active) | 68.3% | 55.7% | 36.5% | -79% (active) | -64.2% (active) | 26% | -77.5% (active) | -70.5% (active)
